# Reference: PubChem BioAssay
# Calls of active or inactive are those of the source. Unless noted, how the calls were made is not given here.
# Columns and labels:
# [1] = anti-His antibody binders, primary screen, artefact control for SMM control protein annotation, biochemical, small-molecule microarray, 635 nm fluorescence (AID 1128); conditions: anti-His Alexa647 antibody binding, higher = more signal;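 further: score merges feature fluorescence with signal-to-noise for each printed compound spot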
# [2] = tested on: Human papillomavirus type 1a E7 protein (residues 1-88); test: HPV1a E7 small-molecule binders, primary screen, biochemical, small-molecule microarray, residues 1-88, 635 nm (AID 1129); conditions: small-molecule microarray binding, fluorescence 635 nm; higher = more signal
# [3] = biological target: Focal adhesion kinase 1 (Homo sapiens) (UniProt Q05397); test: small-molecule microarray binders of FAK, primary screen, biochemical, 635/667 nm fluorescence, BSA, DTT (AID 1130); conditions: PTK2 binding, 635 nm fluorescence, higher = more signal;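 further: composite of spot emission at 667 nm and signal to noise over triplicate slides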
# Focal adhesion kinase 1 (Homo sapiens), sequence (Q05397 whole entry, looked up): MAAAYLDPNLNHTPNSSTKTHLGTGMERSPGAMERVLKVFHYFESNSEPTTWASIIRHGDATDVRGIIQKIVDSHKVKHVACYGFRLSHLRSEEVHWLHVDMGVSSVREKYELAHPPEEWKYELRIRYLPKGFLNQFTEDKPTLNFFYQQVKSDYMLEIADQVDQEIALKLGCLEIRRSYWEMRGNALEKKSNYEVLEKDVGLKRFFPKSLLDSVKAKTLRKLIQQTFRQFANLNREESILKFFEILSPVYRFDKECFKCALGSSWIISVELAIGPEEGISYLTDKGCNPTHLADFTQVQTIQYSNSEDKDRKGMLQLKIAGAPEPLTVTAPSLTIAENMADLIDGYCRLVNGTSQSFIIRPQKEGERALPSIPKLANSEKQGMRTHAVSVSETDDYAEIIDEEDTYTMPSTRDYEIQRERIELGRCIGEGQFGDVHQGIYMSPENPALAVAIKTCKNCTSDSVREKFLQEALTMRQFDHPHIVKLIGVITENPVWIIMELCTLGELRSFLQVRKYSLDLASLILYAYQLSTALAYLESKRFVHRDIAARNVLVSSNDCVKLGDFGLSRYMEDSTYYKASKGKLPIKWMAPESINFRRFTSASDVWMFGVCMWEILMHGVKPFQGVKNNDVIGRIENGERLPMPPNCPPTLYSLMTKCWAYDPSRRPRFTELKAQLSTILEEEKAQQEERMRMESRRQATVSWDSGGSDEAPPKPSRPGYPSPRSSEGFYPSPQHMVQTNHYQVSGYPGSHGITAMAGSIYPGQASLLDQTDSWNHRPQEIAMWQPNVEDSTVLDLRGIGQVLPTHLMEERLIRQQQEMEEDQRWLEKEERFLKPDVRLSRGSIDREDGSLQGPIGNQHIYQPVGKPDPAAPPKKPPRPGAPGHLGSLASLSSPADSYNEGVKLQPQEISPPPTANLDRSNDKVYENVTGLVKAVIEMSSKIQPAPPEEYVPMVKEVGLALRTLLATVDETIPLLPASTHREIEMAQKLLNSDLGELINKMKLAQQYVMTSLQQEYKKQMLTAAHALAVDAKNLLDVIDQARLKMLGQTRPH
# [4] = tested on: Fibrinogen (Alexa647-labelled); test: fibrinogen binders on compound microarrays, profiling panel, artefact control for SMM control-protein annotation, biochemical, small-molecule microarray, 635/667 nm fluorescence (AID 1131); conditions: fibrinogen-A647 binding fluorescence, higher = more signal;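 further: z-score merges 667 nm fluorescence with per-spot signal-to-noise over triplicate slides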
# [5] = biological target: Follistatin (Homo sapiens) (UniProt P19883); test: follistatin binders on small-molecule microarrays, primary screen, biochemical, small-molecule microarray, 635/667 nm fluorescence (AID 1132); conditions: FST binding, 635 nm fluorescence, higher = more signal
# Follistatin (Homo sapiens), sequence (P19883 whole entry, looked up): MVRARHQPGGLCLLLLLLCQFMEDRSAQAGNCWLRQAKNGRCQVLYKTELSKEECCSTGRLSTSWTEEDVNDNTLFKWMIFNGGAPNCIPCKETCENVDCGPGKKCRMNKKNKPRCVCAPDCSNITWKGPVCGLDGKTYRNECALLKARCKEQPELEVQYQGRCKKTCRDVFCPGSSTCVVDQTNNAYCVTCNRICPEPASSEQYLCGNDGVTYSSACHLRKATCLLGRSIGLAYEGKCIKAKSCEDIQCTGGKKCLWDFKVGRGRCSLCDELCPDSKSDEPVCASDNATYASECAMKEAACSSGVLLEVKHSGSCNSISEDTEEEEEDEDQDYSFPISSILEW
# [6] = biological target: Fibroblast growth factor 2 (Homo sapiens) (UniProt P09038); test: FGF2 binders on small-molecule microarrays, primary screen, biochemical, small-molecule microarray, 635/667 nm fluorescence (AID 1133); conditions: small-molecule microarray binding, FGF2, fluorescence 635/667; higher = more signal
# Fibroblast growth factor 2 (Homo sapiens), sequence (P09038 whole entry, looked up): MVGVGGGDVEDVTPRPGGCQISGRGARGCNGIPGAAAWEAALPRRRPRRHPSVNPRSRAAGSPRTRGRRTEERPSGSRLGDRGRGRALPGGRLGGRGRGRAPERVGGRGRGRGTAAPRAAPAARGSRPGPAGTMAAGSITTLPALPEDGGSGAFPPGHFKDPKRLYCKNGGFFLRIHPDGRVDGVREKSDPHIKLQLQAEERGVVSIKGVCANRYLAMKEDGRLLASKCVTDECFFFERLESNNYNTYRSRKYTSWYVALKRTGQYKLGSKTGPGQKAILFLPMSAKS
# [7] = mitochondrial membrane potential change in A549 cells, profiling panel, cell-based, JC-1 fluorescence, basal, 24 h, 100 nL (AID 1138); conditions: higher = more signal;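 further: A549 lung adenocarcinoma cells under basal conditions with no added stimulus; test concentration not given here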
# Lefty1 = Lefty1 binders on small-molecule microarrays, primary screen, biochemical, small-molecule microarray, 635/667 nm fluorescence (AID 1139); conditions: small-molecule microarray binding, fluorescence 635/667; higher = more signal
# [8] = tested on: wheat germ agglutinin (Triticum aestivum), Alexa647-labelled; test: wheat germ agglutinin binders on compound microarrays, profiling panel, artefact control for SMM control-protein annotation, biochemical, small-molecule microarray, 635/667 nm fluorescence (AID 1140); conditions: WGA-A647 binding, 635 nm fluorescence, higher = more signal;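 further: score merges 667 nm feature emission with signal to noise over triplicate slides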
# [9] = biological target: Luciferin 4-monooxygenase (Photinus pyralis) (UniProt P08659); test: firefly luciferase enzyme inhibitors, primary screen, biochemical, luminescence, purified enzyme, 2006 set (AID 1141); conditions: SteadyGlo luminescence, 30 min, higher = more signal, called active from +8 up or from −8 down;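 further: cell-free assay with purified firefly luciferase at 100 ng per well in PBS; test concentration not given here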
# Luciferin 4-monooxygenase (Photinus pyralis), sequence (P08659 whole entry, looked up): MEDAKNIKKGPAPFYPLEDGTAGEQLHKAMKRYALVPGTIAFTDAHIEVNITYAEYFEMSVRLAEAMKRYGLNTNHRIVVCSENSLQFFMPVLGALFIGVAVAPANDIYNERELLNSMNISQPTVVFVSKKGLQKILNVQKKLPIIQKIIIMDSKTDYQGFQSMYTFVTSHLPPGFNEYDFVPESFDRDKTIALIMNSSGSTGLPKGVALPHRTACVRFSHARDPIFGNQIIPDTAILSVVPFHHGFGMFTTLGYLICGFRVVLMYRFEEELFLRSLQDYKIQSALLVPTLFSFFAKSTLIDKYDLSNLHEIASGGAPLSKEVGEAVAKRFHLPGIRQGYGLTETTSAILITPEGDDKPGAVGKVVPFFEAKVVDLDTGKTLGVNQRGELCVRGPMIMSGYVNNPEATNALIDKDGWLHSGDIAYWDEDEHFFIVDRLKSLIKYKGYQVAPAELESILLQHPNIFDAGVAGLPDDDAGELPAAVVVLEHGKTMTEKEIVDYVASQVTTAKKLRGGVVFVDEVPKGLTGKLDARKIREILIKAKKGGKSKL
# [10] = tested on: Wnt5a (protein binding on small-molecule microarray); test: Wnt5a binders on small-molecule microarray, primary screen, biophysical, 635/667 nm fluorescence (AID 1142); conditions: 635 nm fluorescence, higher = more signal;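 further: fluorescence read at 667 nm with signal to noise per printed feature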
# [11] = cell viability in Huh7 cells, primary screen, cytotoxicity control for HCV replication inhibitor project, CellTiter-Glo luminescence, basal, 48 h (AID 1143); conditions: Huh7 HCV replicon, higher = more signal, called active from +8 up or from −8 down;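 further: Huh7 hepatoma cells carrying a hepatitis C replication reporter with no stimulus; test concentration not given here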
# [12] = P. aeruginosa biofilm formation inhibitors, primary screen, PAO1 strain, BacTiter-Glo luminescence, LB-PBS (AID 1144); conditions: 12 h, higher = more signal
# [13] = CREB reporter modulators without forskolin, primary screen, cell-based, PC12, CRE-LacZ reporter, unstimulated (AID 1145); conditions: no forskolin, luminescence, 4.5 h, higher = more signal, called active from +8 up or from −8 down
# [14] = CREB reporter modulators under forskolin, primary screen, cell-based, PC12, CRE-LacZ reporter, forskolin-stimulated (AID 1146); conditions: luminescence, 4.5 h, higher = more signal, called active from +8 up or from −8 down;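 further: PC12 cells with 6xCRE LacZ reporter stimulated by forskolin 10 µM; beta-galactosidase reporter signal reflecting CREB driven transcription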
# [15] = biological target: Streptavidin (Streptomyces avidinii) (UniProt P22629); test: streptavidin binders on small-molecule microarray, primary screen, artefact control for SMM compound annotation, biophysical, 635/667 nm fluorescence (AID 1147); conditions: streptavidin binding, higher = more signal;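 further: signal reflects streptavidin binding to arrayed compounds as a control protein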
# Streptavidin (Streptomyces avidinii), sequence (P22629 whole entry, looked up): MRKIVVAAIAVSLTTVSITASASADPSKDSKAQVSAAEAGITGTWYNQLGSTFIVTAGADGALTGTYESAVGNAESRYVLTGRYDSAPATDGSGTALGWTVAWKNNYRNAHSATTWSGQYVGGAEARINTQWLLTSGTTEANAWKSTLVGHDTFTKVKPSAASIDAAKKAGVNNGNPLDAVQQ
# [16] = small-molecule binders of probe aInhba, primary screen, biochemical, small-molecule microarray, 635/667 nm fluorescence (AID 1148); conditions: higher = more signal;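 further: score merges 667nm spot fluorescence with signal-to-noise for antibody binding to printed compounds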
# Torsin-1A (Homo sapiens) [17] = biological target: Torsin-1A (Homo sapiens) (UniProt O14656); test: torsin A binders from cell lysate, primary screen, small-molecule microarray, wild-type, 635/667 nm (AID 1149); conditions: COS7 hTOR1A-WT lysate, 635 nm fluorescence, higher = more signal
# Torsin-1A (Homo sapiens), sequence (O14656 whole entry, looked up): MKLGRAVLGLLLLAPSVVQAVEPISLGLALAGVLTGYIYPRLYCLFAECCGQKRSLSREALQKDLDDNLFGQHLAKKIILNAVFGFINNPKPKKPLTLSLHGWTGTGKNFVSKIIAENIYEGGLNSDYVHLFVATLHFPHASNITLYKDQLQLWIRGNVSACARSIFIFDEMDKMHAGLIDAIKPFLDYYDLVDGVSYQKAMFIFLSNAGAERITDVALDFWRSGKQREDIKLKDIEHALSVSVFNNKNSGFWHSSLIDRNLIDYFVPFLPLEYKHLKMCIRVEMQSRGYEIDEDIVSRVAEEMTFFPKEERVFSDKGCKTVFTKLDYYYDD
# Torsin-1A (Homo sapiens) [18] = biological target: Torsin-1A (Homo sapiens) (UniProt O14656); test: small-molecule binders of mutant TOR1A in lysate, primary screen, cell lysate, small-molecule microarray, COS7 lysate, 635/667 nm fluorescence (AID 1150); conditions: COS7 hTOR1A mutant lysate, 635 nm fluorescence, higher = more signal;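 further: score pools 667 nm emission and signal to noise measuring lysate protein binding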
# [19] = tested on: Sonic hedgehog protein (Shh); test: small-molecule binders of Shh protein, primary screen, biochemical, small-molecule microarray, 635/667 nm fluorescence (AID 1151); conditions: small-molecule microarray binding, 635 nm fluorescence; higher = more signal;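 further: Shh protein binding to compounds spotted on small-molecule microarray slides; score combines spot fluorescence intensity with signal-to-noise across triplicate slides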
Structure (SMILES),composite z-score [1],composite z-score [2],composite z-score [3],composite z-score [4],composite z-score [5],composite z-score [6],z-score [7],composite z-score (Lefty1),composite z-score [8],z-score [9],composite z-score [10],z-score [11],z-score [12],z-score [13],z-score [14],composite z-score [15],composite z-score [16],composite z-score (Torsin-1A (Homo sapiens) [17]),composite z-score (Torsin-1A (Homo sapiens) [18]),composite z-score [19]
O=C1C[C@@](C(=O)NCCN2CCOCC2)(c2ccc([N+](=O)[O-])cc2)[C@@H](c2ccc(CO)cc2I)N1C1CCCCC1,1.27,1.24,0.211,-0.415,1.15,0.94,1.8,0.992,0.308,1.35 (inactive),0.642,-4.95 (inactive),-1.36 (inactive),0.0279 (inactive),-1.11 (inactive),-0.0491,-0.0468,-0.308,0.896,1.92
COC(=O)[C@@]1(Cc2ccc(OC)cc2)[C@H]2c3cc(C(=O)N4CCCC4)n(Cc4cccc5ccccc45)c3C[C@H]2CN1C(=O)c1ccccc1,1.57,1.2,0.164,0.704,0.36,-0.247,1.07,-0.245,0.396,1.31 (inactive),0.43,-2.8 (inactive),1.14 (inactive),0.0041 (inactive),0.259 (inactive),0.688,0.447,-0.25,0.338,-0.338
COc1ccc([Si](C)(C)[C@H]2[C@H](CCn3cc([C@H](O)c4ccccc4)nn3)O[C@@]3(C(=O)N(Cc4ccc(N5C(=O)c6cccc7cccc5c67)cc4)c4ccccc43)[C@@H]2C)cc1,0.107,0.0893,-0.254,-0.153,-0.185,0.768,2.81,-0.0986,0.0681,-1.19 (inactive),-0.21,-2.02 (inactive),-1.05 (inactive),1.02 (inactive),-0.715 (inactive),0.618,-0.0791,-0.734,-0.35,0.232
CCOc1cc(C(O)C2C=CC3C(=O)N(C)C(=O)C3N2Nc2ccccc2)ccc1O (stereo not given),1.08,0.881,0.327,0.651,0.0506,-0.153,-0.203,-0.0696,0.974,-1.2 (inactive),0.297,0.559 (inactive),-0.947 (inactive),0.626 (inactive),-0.276 (inactive),0.702,-0.0297,0.526,0.467,-0.485
COC(=O)c1c2oc(c1C(=O)OC)C(=O)N(Cc1ccccc1)Cc1cn(nn1)C[C@H](Cc1ccccc1)NC(=O)N[C@H](CO)CC2,0.402,0.848,-0.0924,0.961,0.183,-0.107,0.534,0.717,0.134,0.978 (inactive),0.131,-1.84 (inactive),-1.12 (inactive),0.964 (inactive),-1.16 (inactive),-0.25,-0.154,-0.0053,0.218,0.346
COCCCNC(=O)[C@@]1(Cc2ccccc2CN=[N+]=[N-])N=C(c2ccc(OCCCO)cc2)O[C@H]1c1ccccc1,1.75,1.23,0.895,0.991,1.25,0.14,-0.0671,0.365,0.73,0.094 (inactive),0.919,-4.74 (inactive),-0.688 (inactive),0.391 (inactive),0.145 (inactive),0.284,0.0872,0.821,1.26,-0.715
O=C(NCC(F)(F)F)[C@@H]1c2ccccc2C(=O)N(Cc2cc(F)cc(C(F)(F)F)c2)[C@H]1c1ccc(CO)cc1,0.44,-0.178,-0.385,-0.78,-0.682,-0.843,-1.37,-1.24,-0.948,1.08 (inactive),-0.328,-1.77 (inactive),-1.38 (inactive),-0.529 (inactive),0.861 (inactive),-1.24,-0.128,-1.73,-1.22,-1.09
COC(=O)[C@@]1(Cc2ccccc2N=[N+]=[N-])N=C(c2ccc(OCCCO)cc2)O[C@H]1c1ccccc1N=[N+]=[N-],1.08,1.14,0.909,0.605,1.27,0.933,2.85,0.119,0.767,-5.01 (inactive),0.323,-5.44 (inactive),-0.455 (inactive),1.53 (inactive),0.237 (inactive),0.169,0.221,-0.266,0.0067,0.58
CN(C)CCCNC(=O)[C@@H]1c2ccccc2C(=O)N(Cc2ccccc2Cl)[C@H]1c1ccc(CO)cc1,1.3,0.51,-0.0522,0.462,-0.0713,-0.0728,1.53,-0.92,1.05,-0.751 (inactive),-0.12,-1.77 (inactive),0.388 (inactive),-0.206 (inactive),-0.343 (inactive),-0.34,-0.182,1.59,0.798,-0.12
COC(=O)[C@@]1(Cc2ccccc2)[C@H]2c3cc(C(=O)N(C)C)n(CCc4ccc(O)c(OC)c4)c3C[C@H]2CN1C(=O)c1ccccc1,0.964,0.88,0.0098,0.814,0.168,0.273,0.153,0.0511,0.0048,0.554 (inactive),1.01,0.394 (inactive),0.333 (inactive),0.201 (inactive),0.334 (inactive),0.545,1.07,0.0405,0.212,-0.0598
